Bioassay records: PubChem BioAssay, several laboratories
An excerpt weighted towards active compounds, which were near 2.3% of everything screened.
KKLEB tox: reduces viability of KKLEB cystic fibrosis airway cells; KKLEB CF airway cells viability, ATPlite luminescence, overnight; stronger effect = lower value; cells stimulated with P. aeruginosa culture filtrate; activity change (cytotoxicity), % at 5 µM; hit rate 0.36% among 360,000; AID 602141;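 active = corrected activity change at or below -50% at 5 µM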
CF NFkB inh: cystic fibrosis NF-kB activation inhibition. inhibition, % at 5 µM. KKLEB NF-kB-GFP reporter, PAF-induced, GFP fluorescence overnight. hit rate 0.86% among 360,000;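 active = at least 50% inhibition at 5 µM, scaled per plate between neutral and stimulator controls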;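 also: PAF is a Pseudomonas aeruginosa culture filtrate used as stimulus; plate controls were PAF-stimulated DMSO wells for no effect and unstimulated DMSO wells for full effect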
hiPSC survival: hiPSC single-cell survival enhancement; ATPlite luminescence; 100% = ROCK inhibitor wells, 0% = DMSO; survival enhancement, % at 20 µM; hit rate 0.044% among 360,000; in the data active = survival enhancement above about 18%;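 also: cells exposed to compounds for 16 hours before the ATP read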
TWEAK-Fn14 inh: TWEAK-Fn14 signaling inhibition. TWEAK-stimulated Fn14 reporter cells, luciferase luminescence, 8 h. inhibition, % at 10 µM. hit rate 2% among 360,000; in the data active = inhibition above about 50%
HIF-2a inh: HIF-2a inhibition. 786-0 RCC cells HIF-2a reporter, luciferase luminescence, overnight. inhibition, % at 18.8 µM. hit rate 0.72% among 360,000;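 active = inhibition of the luminescence signal of 40% or more relative to plate controls, in a single-dose primary screen at 18.75 µM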
LGR2 inh: blocks bursicon-induced cAMP signaling via Drosophila LGR2. HEK293 LGR2, CRE-luciferase, bursicon-stimulated, 4 h. inhibition, % at 9.99 µM. hit rate 0.35% among 380,000. AID 720647;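 active = drop in luminescence signal, shown as inhibition above about 50% in the replicate tests, limit read from the data, passing the limit was not always enough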;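 also: agonist challenge used bursicon conditioned medium at about half maximal strength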
* marks the source's active call; other numbers are inactive results; . = not tested or not shown.

SMILES	KKLEB tox	CF NFkB inh	hiPSC survival	TWEAK-Fn14 inh	HIF-2a inh	LGR2 inh
O=C(Cc1ccc(Cl)cc1)Nc1ncc([N+](=O)[O-])s1	4	35	-1	-11	-274	-91
Cc1ccc(NC(=O)c2cnc(N3CCN(c4ccccn4)CC3)c3ccccc23)c(Br)c1	-17	-13	-3	93*	19	34
Cc1cc(NCCCN2CCOCC2)n2ncc(-c3ccc(Cl)cc3)c2n1	-44	43	-3	30	-180	.
COc1ccc(CCNC(=O)c2ccc(CS(=O)(=O)c3ccc(Cl)cc3)o2)cc1OC	7	5	0	26	2	0
O=C(O)C[C@H]1CC[C@@H](NC(=O)c2ccccc2F)[C@@H](CO)O1	.	.	.	.	.	5
C[C@H]1CN([C@@H](C)CO)C(=O)c2cccc(NS(C)(=O)=O)c2O[C@H]1CN(C)S(=O)(=O)c1cccs1	.	.	.	.	.	-10
CCOc1ccc(C(=O)c2cc([N+](=O)[O-])ccc2N2CCOCC2)cc1	-43	55*	-3	1	28	3
COc1ccccc1NC(=O)Nc1ccccc1N1CCOCC1	7	-7	0	61*	-40	2
Cc1ccc(S(=O)(=O)N(C)C[C@H]2Oc3c(NC(=O)C4CCOCC4)cccc3C(=O)N([C@@H](C)CO)C[C@H]2C)cc1	.	.	.	.	.	4
O=S(=O)(c1ccccc1F)N1CC[C@H]2[C@H](CO)Nc3ccc(-c4ccccc4)cc3[C@H]21	.	.	.	.	.	-7
COc1cccc(OCCN2CCN(c3ncnc4c3cnn4-c3ccccc3)CC2)c1	11	-34	-1	57*	-12	.
Cc1ccc(-c2nn(-c3ccccc3)cc2/C=N/NC(=O)c2ccc(Br)o2)cc1	9	-14	-2	35	-95	.
Cc1csc(SCC(=O)Nc2cccc3nsnc23)n1	-6	64*	0	50	-86	.
O=C(c1ccc2c(=O)n(Cc3ccc(Cl)cc3)c(=S)[nH]c2c1)N1CCOCC1	-1	-6	0	75*	38	12
Cc1ccc(-c2nc(-c3ccncc3)no2)c(Cl)c1	-44	10	-1	69*	-73	75*
Cc1ccc(S(=O)(=O)N2CCN(c3ccnc4cc(Cl)ccc34)CC2)cc1	2	17	2	51*	18	8
COCC(C)n1c(C)cc(C(=O)COC(=O)c2n[nH]c3ccccc23)c1C (configuration not stated)	-5	10	-6	67*	-51	.
C[C@@H]1CN([C@H](C)CO)S(=O)(=O)c2ccc(C#CC(C)(C)O)cc2O[C@@H]1CN(C)Cc1ccc(-c2ccccc2)cc1	.	.	.	.	.	29
O=C1NC(=S)SC1=Cc1ccc2c(c1)OCO2	-24	39	4	-4	-137	-35
CN(C)C(=O)c1cc(Cl)ccc1Sc1cc(Cl)ccc1Cl	5	-1	-2	4	19	.
COc1cc(-c2noc(C)c2C#Cc2ccc(N)cc2)cc(OC)c1OC	-21	52*	3	40	-47	-15
COc1ccc(CNC(=O)c2cccc3c(-c4cccc(C(N)=O)c4)coc23)cc1OC	-9	22	-2	91*	-83	31
CCOC(=O)c1nnn(-c2nc(N3CCCC3)nc(N3CCCC3)n2)c1-c1ccccc1	-18	4	-1	38	22	.
COC(=O)C1=C(C(=O)OC)[C@@H]2N(C)c3ccc(OC)cc3[C@@]23C[C@@H](C(=O)OC)N(C(=O)c2ccc(Br)cc2)C3=N1	-5	55*	1	53*	-9	1
COc1cccc(Nc2cc(N3CCOCC3)c3nonc3c2[N+](=O)[O-])c1	-20	8	0	-19	26	.
COc1cccc(NC(=O)N(C)C[C@H]2Oc3cc(C#CC4(O)CCCC4)ccc3S(=O)(=O)N([C@@H](C)CO)C[C@H]2C)c1	.	.	.	.	.	-12
O=C(O)c1ccc(NNC(=S)Nc2cc(C(F)(F)F)ccc2Cl)cc1	13	0	-1	69*	-6	-15
CCN(CC)c1ccc(/C=N/NC(=O)c2ccoc2C)cc1	-12	8	-1	63*	-186	.
